# An excerpt weighted towards active compounds, which were near 6.6% of everything screened.
# KB-V1 MDR tox = qHTS assay for MDR1-selective chemotherapeutics: Primary screen using the drug-selected MDR subline cells KB-V1; Potency, µM (series often up to 46.1 µM), usual class: cytotoxic; AID 1347076, 2019; 400,000 compounds, 3.4% hits; KB-V1 MDR cells viability, CellTiter-Glo, 72 h; note: % is set by controls: 0 for no effect and ±100 for the full control effect; nearly all actives have a fitted effect of over 60% in size
#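 Potencies derive from concentration-effect curves fitted to normalized luminescence (CellTiter-Glo) of KB-V1 cells treated for 72 h at 37 degrees C in phenol-red-free DMEM containing 10% FBS.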
# HT1080 IDH1KD tx = qHTS for induction of synthetic lethality in tumor cells producing 2HG: qHTS for the HT-1080-IDH1KD cell line; HT-1080 IDH1 knockdown viability, ATP luminescence, 48 h; Potency, µM (series often up to 46.1 µM), without a hit: at the top dose activity, negative = toxicity, usual class: cytotoxic; 360,000 compounds, 2% hits;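 note: 0% = DMSO wells and -100% = cell-free medium wells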
#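 % activity derives from luminescence (CellTiter-Glo), normalised to DMSO and no-cell wells. HT-1080-IDH1KD cells, 750/well, had 48 h compound exposure at 37 °C.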
# HepG2 tox = qHTS for Inhibitors of TGF-b: Cytotox Counterscreen | HepG2 CAGA-GFP viability, ATP luminescence, 18 h | Potency, µM (doses to about 46.1 µM), inactives show at the highest dose activity change, negative = cytotoxicity, hits mostly cytotoxic | 410,000 compounds, 0.76% hits | AID 588856, 2011
#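 CellTiter-Glo luminescence gave cytotoxicity after 18 hours at 37 degrees C. The cells were HepG2 CAGA-GFP in 1% FBS DMEM, stimulated with 500 pg/mL TGF-beta after compound addition. %Activity was normalised to no-cell wells (complete cell-killing) and DMSO (no toxicity), and curves were fitted and classified.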
# TGFb inhibitor = qHTS for Inhibitors of TGF-b. HepG2 CAGA-GFP TGF-b/SMAD3 reporter, GFP fluorescence, 18 h; TGF-beta stimulated, 500 pg/mL final. Potency, µM (highest dose often 46.1 µM), inactives show top-dose activity, negative = inhibition, most hits filed as inhibitors. 410,000 compounds, 1.2% hits; note: % is set by controls: 0 for no effect and ±100 for the full control effect; nearly all actives have a fitted effect of over 65% in size
#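 TGF-beta reporter screen: HEPG2 CAGA-GFP, 1% FBS, 500 pg/mL TGF-beta final, 18 h; per-cell GFP summed per well; curves fitted and categorized by class.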
# KB-3-1 tox = qHTS assay for MDR1-selective chemotherapeutics: Primary screen using the parental adenocarcinoma cell KB-3-1. KB-3-1 viability, CellTiter-Glo ATP luminescence, 72 h. Potency, µM (doses to about 46.1 µM), hits mostly cytotoxic. 400,000 compounds, 1.4% hits. AID 1347075, 2019; note: % is set by controls: 0 for no effect and ±100 for the full control effect; nearly all actives have a fitted effect of over 60% in size
#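 Cells are dispensed, compounds pinned in, plates held at 37 °C for 72 h, then CellTiter-Glo is added and luminescence read after 10 minutes. Cell line: parental KB-3-1 in phenol-red-free DMEM, 10% FBS.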
# HT1080NT lethal = qHTS for induction of synthetic lethality in tumor cells producing 2HG: qHTS for the HT-1080-NT fibrosarcoma cell line; 360,000 compounds, 1.6% hits; Potency, µM (series often up to 46.1 µM), for the others: at the top dose activity, negative = less viability, most hits filed as cytotoxic; AID 686970, 2013; HT-1080-NT fibrosarcoma viability, CellTiter-Glo ATP luminescence, 48 h;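 note: NT is the 2HG producing partner of a matched IDH1 knockdown line; 0% = DMSO-treated cells and -100% = media-only wells without cells; nearly all actives have a fitted effect of over 55% in size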
#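 Viability by CellTiter-Glo luminescence after 48 h compound exposure at 37C of HT-1080-NT cells (750/well, RPMI, 5% FBS). % activity scaled between DMSO wells and medium-only wells, then curve-fitted and categorized by curve class.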
# Numbers without * were called inactive; i = inactive; ? = inconclusive; · = not tested or not shown; [ ] = another dose, or the depositor's remark. Calls come from the whole dose curve; as a rule, active = well fitted curve in the direction sought with a large enough effect; inconclusive = small, poorly fitted or top-dose-only effect, or another doubt; inactive = no such curve, though single readings can be large; an effect the other way counts as inactive or inconclusive. Potency is the fitted concentration of half-maximal effect.
SMILES,KB-V1 MDR tox,HT1080 IDH1KD tx,HepG2 tox,TGFb inhibitor,KB-3-1 tox,HT1080NT lethal
COc1cccc2sc(NN)nc12,i,?,-12.7%,-9.4%,i,-22.1%
CC1(NC(=S)Nc2ccc3ccccc3c2)CCS(=O)(=O)C1 (centres undefined),i,-13.7%,-33.1%,-25.0%,i,0.7%
CN(c1ccc(C(=O)N2CCCCCC2)cc1)S(=O)(=O)c1ccc(Cl)cc1,23.1µM*,-0.1%,0.4%,-32.7%,i,-9.5%
Cc1cc(-n2c(C)cc(C(=O)CCl)c2C)no1,?,7.31µM*,11.2µM*,8.91µM*,?,5.8µM*
Clc1ccc2nccnc2c1,i,·,14.1µM*,?,?,·
CCCN(CCC)CCCNC(=O)c1cc2c(=O)n(CC)c3ccccc3c2s1,?,-3.2%,-70.7%,6.7%,23.1µM*,-13.9%
O=c1c2cc(Cl)ccc2[nH]c(=S)n1Cc1ccco1,i,11.2µM*,-5.3%,24.7%,i,7.94µM*
C(=N\Nc1nc2ccccc2s1)/c1ccccn1,?,6.51µM*,6.31µM*,3.55µM*,?,?
O=C(NCC(c1cccs1)N1CCOCC1)c1cn(-c2ccccc2)nc1-c1ccc(F)cc1 (centres undefined),i,0.4%,-1.6%,-9.3%,i,10.5%
CN(C)c1ccc(/C=C/c2nc3ccccc3s2)cc1Cl,i,·,-33.7%,?,i,·
COc1ccccc1C1NC(c2ccc3c(c2)OCO3)=CC(c2cc(Br)ccc2O)N1 (centres undefined),i,·,-34.8%,?,i,·
O=C(NCCc1ccccc1)C(=O)NCC1CCCN1S(=O)(=O)c1ccccc1 (centres undefined),11.6µM*,?,1.8%,-10.9%,?,-24.8%
Cc1ccc(C)c(S(=O)(=O)N2CCCCC2CCNC(=O)C(=O)NCc2ccco2)c1 (centres undefined),9.2µM*,?,6.8%,?,?,-17.2%
COc1ccccc1N1CCN(C(=O)c2ccc(Cl)c(S(=O)(=O)NCc3ccco3)c2)CC1,12.6µM*,7.08µM*,-13.7%,-7.2%,7.08µM*,8.91µM*
Cc1ccc2sc(N(CCCN(C)C)C(=O)c3ccc(Br)s3)nc2c1C,?,13µM*,12.6µM*,?,?,20.6µM*
COc1ccccc1NC(=O)CSc1nnc(NC(=O)C2CC2)s1,i,-12.3%,-14.1%,-5.5%,i,-0.4%
CCOc1ccccc1-c1nn2c(Cc3ccccc3)nnc2s1,i,?,12.6µM*,?,i,-26.6%
CC(=O)Nc1ccc(C(=O)N/N=C/c2ccccc2OCc2ccccc2)cc1,i,20.6µM*,-0.1%,39.4%,?,16.4µM*
O=C(Nc1ccc2c(c1)C(=O)N(CC1CCCO1)C2=O)c1ccc(Cl)c(Cl)c1 (centres undefined),20.6µM*,3.0%,-2.0%,?,i,5.5%
O=[N+]([O-])c1cc(Cl)ccc1N1CCOCC1,i,-0.2%,-7.2%,-2.1%,i,-2.9%
C=CCn1c(SCc2csc(-c3ccc(C)cc3)n2)nnc1-c1ccccc1OC,13µM*,?,-11.6%,?,i,-19.7%
O=[N+]([O-])c1ccc(Sc2nnnn2-c2ccccc2)c(Cl)c1,?,10µM*,-94.7%,-25.2%,?,8.91µM*
C1CCC(c2nn3c(-c4n[nH]c5c4CCC5)nnc3s2)CC1,i,-12.4%,-61.4%,40.3%,i,-9.4%
CCOC(=O)c1c(C)[nH]c(C)c1S(=O)(=O)N1CCCC(C(=O)Nc2cccc(CC)c2)C1 (centres undefined),i,·,-33.6%,?,i,·
COc1ccc(C(=O)N/C(=C/c2cccs2)c2nc3ccccc3[nH]2)cc1OC,i,-2.3%,-14.6%,-18.1%,i,5.2%
SMILES,KB-V1 MDR tox,HT1080 IDH1KD tx,HepG2 tox,TGFb inhibitor,KB-3-1 tox,HT1080NT lethal
CCOC(=O)N1CCc2c(sc(NCc3cccs3)c2C(=O)Nc2ccc(OC)cc2OC)C1,·,·,-14.1%,10µM*,·,·
N=c1c2c(n(Cc3ccc(Br)cc3)c3c1CCC3)CCCC2,i,18.4µM*,-17.2%,?,0.651µM*,20.6µM*
COc1ccc(-c2csc(NC(=O)Cc3cc(OC)c(OC)c(OC)c3)n2)cc1OC,6.51µM*,?,-22.1%,-7.5%,i,-10.7%
COc1cc(/C=N/Nc2nn3cnnc3c3ccccc23)ccc1O,?,5.62µM*,-33.2%,1.4%,i,?
CCOc1ccccc1NS(=O)(=O)c1c(C)nc2sccn2c1=O,i,·,8.2%,-0.8%,i,·
CCOc1ccc(C(=O)NCCn2cc(SCC(=O)Nc3ccccc3)c3ccccc32)cc1,i,·,-14.2%,10µM*,?,·
O=c1[nH]c2ccccc2c(O)c1O,?,?,-9.1%,-14.8%,?,18.4µM*
O=C(Cc1ccccc1)NCCc1csc2nc(-c3ccc(Cl)cc3)nn12,i,·,-18.8%,-20.7%,i,·
Cn1nnnc1Sc1ncnc2scc(-c3cccc(Br)c3)c12,18.4µM*,·,-52.3%,?,7.31µM*,·
NC(=S)N/N=C/c1ccccc1OCc1cccc(Cl)c1,i,?,-51.3%,?,18.4µM*,?
O=C(CCc1ccccc1)NCc1nc2cccnc2n1Cc1ccc(F)cc1,·,·,-30.6%,-27.8%,·,·
N#CC1=C(N)C2=CCCC[C@H]2[C@H](c2cccc(F)c2)C1(C#N)C#N,i,16.4µM*,1.0%,?,i,?
CCOc1ccc(OCc2cccc(C(=O)Nc3ccc(CN4CCCCC4)cc3)c2)cc1,?,?,10µM*,0.0%,?,14.6µM*
COc1ccc(/C=N\NC(=O)c2ccccc2Br)cc1COc1ccccc1,i,?,-57.0%,?,i,?
C=CCn1c(SCc2cc(C(C)=O)ccc2OCC)nc2ccccc2c1=O,2.31µM*,2.31µM*,-1.2%,?,1.16µM*,?
CCOC(=O)C1=C(C)N=c2s/c(=C\c3ccc(O)c([N+](=O)[O-])c3)c(=O)n2C1c1ccccc1OC (centres undefined),?,-4.3%,-0.4%,-1.6%,?,?
COc1cccc(C(=O)Nc2ccc3nc(SCC(=O)N4CCOCC4)sc3c2)c1,·,·,0.3%,0.0%,·,·
